Assay outcomes: PubChem, Broad Institute
In the library only some 6.7% were active in any assay of this set; here they are far more common.
T cruzi growth-1 = T. cruzi proliferation inhibition; T. cruzi beta-gal in NIH3T3, GalScreen luminescence, 90 h; inhibition, % at 8.34 µM; 77,000 tested, 5.9% active; AID 624255;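 active means mean inhibition above about 93%, with at least 55% of replicates each passing it, limit read from the data, passing the limit was not always enough; inconclusive means only one of those two conditions holds; inactive means neither condition holds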
C diff HTS = inhibitors of Clostridium difficile growth. Clostridium difficile clinical isolate growth, OD600, 24 h; hits give low values. growth activity, negative = inhibition, % at 16 µg/mL (by protocol). 86,000 tested, 0.25% active;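 active means mean growth activity at or below -80% and every replicate also at or below -80%; inconclusive means mean at or below -80% but some replicate above -80%; inactive means mean growth activity above -80%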;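 further: 0% = DMSO wells and -100% = levofloxacin 16 µg/mL wells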
Pf Dd2 inh = inhibitors of Plasmodium falciparum Dd2 growth; P. falciparum Dd2 growth, SYBR Green, 72 h; hits give low values; activity change, % at 10 µM; 94,000 tested, 2.3% active; in the data active means activity change below about -80%; inconclusive means no clear call, values can overlap the other calls
T cruzi growth-2 = Trypanosoma cruzi proliferation inhibition | shares compounds with T cruzi growth-1 | T. cruzi beta-gal in NIH3T3, GalScreen luminescence, 90 h | inhibition, % at 8.35 µM | 5,600 tested, 72% active | AID 651739;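 active means mean replicate inhibition above about 95% and at least 55% of replicates individually reaching it, limit read from the data; inconclusive means only one of the two criteria is met; inactive means neither criterion is met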
T cruzi growth-3 = Trypanosoma cruzi proliferation inhibition | 5,600 tested, 21% active | shares compounds with T cruzi growth-1 | inhibition, % at 2.09 µM | T. cruzi beta-gal in NIH3T3, GalScreen luminescence, 90 h;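 active means mean inhibition above about 95%, with at least 55% of replicates also reaching it, limit read from the data; inconclusive means meets just one of the two conditions; inactive means meets neither condition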;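 further: plate controls were neutral control median for no effect and positive control median for full effect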
3T3 cytotox = cytotoxicity in mouse NIH/3T3 fibroblasts. shares compounds with T cruzi growth-1. NIH/3T3 viability, CellTiter-Glo ATP luminescence, 90 h. cytotoxicity (signal decrease), % at 8.35 µM. 5,600 tested, 14% active. AID 651742;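 active means mean signal decrease across replicates above about 35% based on untreated-well scatter, with enough replicates individually passing, limit read from the data; inconclusive means no rule stated though some were filed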;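 further: 0% = median of neutral control wells and 100% = median of positive control wells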
NIH3T3 tox 2 = kills mouse NIH/3T3 fibroblasts. shares compounds with T cruzi growth-1. NIH/3T3 viability, CellTiter-Glo ATP luminescence, 90 h. inhibition, % at 24.9 µM. 5,600 tested, 56% active. AID 651744;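 active means mean loss of cell viability signal at or above a set limit, and enough replicates individually reaching it; inconclusive means meets only the mean limit or only the replicate share; inactive means meets neither condition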;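 further: 0% = median of neutral control wells and 100% = median of positive control wells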
Starred values were filed as active, the others as inactive; ? = inconclusive; / = not tested or not shown.

SMILES	T cruzi growth-1	C diff HTS	Pf Dd2 inh	T cruzi growth-2	T cruzi growth-3	3T3 cytotox	NIH3T3 tox 2
C[C@@H]1CCCCO[C@H](CN(C)C(=O)Nc2ccc(F)cc2)[C@H](C)CN([C@@H](C)CO)C(=O)c2cc(NC(=O)Nc3cccc4ccccc34)ccc2O1	102.4*	-5.0	-39.4	110.2*	81.0	-20.1	-4.7
COc1ccc(CN(C)C[C@H]2Oc3ccc(NC(=O)NC4CCCCC4)cc3C(=O)N([C@@H](C)CO)C[C@H]2C)cc1	/	-2.4	-5.7	/	/	/	/
CO[C@@H](CN(C)C(=O)Nc1ccc(F)cc1)[C@@H](C)CN(Cc1ccccc1Cl)[C@@H](C)CO	-13.6	/	-29.1	/	/	/	/
C[C@@H]1CCCCO[C@H](CN(C)S(=O)(=O)c2ccc(Cl)cc2)[C@H](C)CN([C@H](C)CO)C(=O)c2cc(NC(=O)Cc3ccccc3)ccc2O1	117.0*	5.0	-74.0	109.7*	105.2*	-9.2	-7.8
C[C@@H]1CN([C@@H](C)CO)S(=O)(=O)c2ccc(-c3ccccc3F)cc2O[C@H]1CN(C)Cc1ccncc1	115.8*	-4.3	-38.2	88.0	97.3*	65.3*	100.7*
C[C@H](CO)N1C[C@H](C)[C@H](CN(C)Cc2ccc3c(c2)OCO3)OCCCC[C@H](C)Oc2ccc(NS(=O)(=O)c3ccc(F)cc3)cc2C1=O	112.4*	/	-42.7	110.0*	48.0	7.5	58.8*
O=C(c1ccc2c(c1)OCO2)N1CCCCN2[C@H](CO)[C@@H](c3ccc(-c4ccccc4)cc3)[C@H]2C1	101.8*	-0.9	-0.2	85.9	55.5	28.3	68.0*
O=C(C1CC1)N1CCCCN2[C@H](CO)[C@H](c3ccc(C#CC4CC4)cc3)[C@@H]2C1	46.2	-13.3	10.0	/	/	/	/
CO[C@H]1CN(C)C(=O)c2cc(NC(=O)Nc3cc(F)ccc3F)ccc2OC[C@H](C)NC[C@@H]1C	?	/	-22.8	8.7	-46.0	4.9	22.8
COc1ccccc1S(=O)(=O)N(C)C[C@H]1Oc2cc(C#CCC(C)C)ccc2S(=O)(=O)N([C@H](C)CO)C[C@@H]1C	79.1	2.6	-57.7	/	/	/	/
COc1cccc(-c2ccc([C@@H]3[C@@H](CO)N4CCCCN(S(=O)(=O)c5cccs5)C[C@H]34)cc2)c1	67.4	-0.5	-2.2	/	/	/	/
CN(C)c1ccc2c(c1)[C@@H]1C[C@@H](CC(=O)NCc3ccc4c(c3)OCO4)O[C@@H](CO)[C@@H]1O2	121.4*	/	-67.1	106.4*	16.9	3.9	-1.2
O=C(Nc1ccc(F)cc1)N1CC(=O)N2[C@H](CO)[C@@H](c3ccc(-c4ccc(F)cc4)cc3)[C@@H]2C1	/	-2.5	-23.0	/	/	/	/
C[C@H](CO)N1C[C@H](C)[C@@H](CN(C)S(=O)(=O)c2ccc(F)cc2)Oc2cc(C#Cc3ccc(F)cc3)ccc2S1(=O)=O	107.4*	4.8	-48.3	100.0*	108.6*	28.4	64.6*
C[C@@H]1CCCCO[C@H](CN(C)C)[C@@H](C)CN([C@@H](C)CO)C(=O)c2cc(NC(=O)NC3CCCCC3)ccc2O1	63.3	-0.2	9.9	/	/	/	/
C[C@H]1CCCCO[C@H](CN(C)Cc2ccc(Cl)c(Cl)c2)[C@@H](C)CN([C@@H](C)CO)C(=O)c2cc(NC(=O)Nc3cccc4ccccc34)ccc2O1	?	-10.9	-24.6	112.4*	110.6*	2.4	5.7
C[C@H]1CN([C@@H](C)CO)S(=O)(=O)c2ccc(C#Cc3cccc(F)c3)cc2O[C@H]1CN(C)S(=O)(=O)c1cn(C)cn1	96.0*	1.8	-69.3	96.5*	47.5	25.3	29.0*
C/C=C/c1cnc2c(c1)C(=O)N([C@H](C)CO)C[C@H](C)[C@H](CN(C)C(=O)Cc1ccccn1)O2	/	-1.3	6.3	/	/	/	/
CC(=O)N(C)C[C@@H]1Oc2cc(C#CC(C)C)ccc2S(=O)(=O)N([C@@H](C)CO)C[C@H]1C	-36.0	2.7	-26.9	/	/	/	/
C[C@H](CO)N1C[C@H](C)[C@@H](CN(C)C(=O)c2ccccc2)Oc2ncc(C#CC3CC3)cc2C1=O	30.8	-4.2	-51.1	/	/	/	/
CC(C)CC#Cc1ccc([C@@H]2[C@@H](CO)N3CCCCN(C(=O)NC4CCCC4)C[C@H]23)cc1	83.7	-6.4	-42.8	/	/	/	/
C[C@H](CO)N1C[C@H](C)[C@H](CN(C)S(=O)(=O)c2cn(C)cn2)Oc2c(NS(=O)(=O)c3ccccc3)cccc2C1=O	18.0	9.6	13.3	/	/	/	/
COc1ccc(NC(=O)Nc2ccc3c(c2)C(=O)N([C@H](C)CO)C[C@@H](C)[C@@H](CN(C)Cc2ccccc2)OCCCC[C@@H](C)O3)cc1	103.4*	-6.0	-73.3	111.1*	82.9	7.6	53.0*
CO[C@@H]1CN(C)C(=O)c2cc(NS(=O)(=O)CC(F)(F)F)ccc2OC[C@H](C)N(C(=O)NC(C)C)C[C@H]1C	24.6	/	7.2	/	/	/	/
CN(C)CC(=O)N1[C@H](C#N)[C@@H](c2ccc(C#CC3CCCCC3)cc2)[C@@H]1CO	71.7	0.5	-16.1	/	/	/	/
SMILES	T cruzi growth-1	C diff HTS	Pf Dd2 inh	T cruzi growth-2	T cruzi growth-3	3T3 cytotox	NIH3T3 tox 2
CN(C)CC(=O)N1[C@@H](C#N)[C@H](c2ccc(C#CC3CCCCC3)cc2)[C@@H]1CO	102.1*	-0.4	-32.0	98.1*	37.7	19.7	104.2*
C[C@@H]1CN([C@H](C)CO)S(=O)(=O)c2ccc(C#CCN(C)C)cc2O[C@@H]1CN(C)C(=O)C1CCC1	71.5	-0.7	7.2	/	/	/	/
O=C(C[C@H]1CC[C@@H]2[C@H](COC[C@@H](O)CN2S(=O)(=O)c2ccccc2)O1)N1CCOCC1	-128.9	2.0	28.2	/	/	/	/
C[C@@H]1CN([C@H](C)CO)S(=O)(=O)c2ccc(-c3ccccc3)cc2O[C@@H]1CN(C)Cc1ccccc1	93.6	-11.6	-30.4	/	/	/	/
CCc1cnc(N2[C@@H](C#N)[C@H](c3ccc(C4=CCCCC4)cc3)[C@@H]2CO)s1	88.0	-14.4	16.9	/	/	/	/
C[C@@H]1CN([C@@H](C)CO)C(=O)c2cc(NC(=O)Nc3cccc4ccccc34)ccc2O[C@@H](C)CCCCO[C@H]1CN(C)Cc1ccc2c(c1)OCO2	120.7*	/	-78.1	105.6*	91.1	26.1	105.2*
N#C[C@H]1[C@H](c2ccc(C#Cc3ccccc3F)cc2)[C@@H](CO)N1C(=O)C1CC1	102.0*	-5.1	-47.7	100.0*	100.4*	11.9	3.0
